From PubChem BioAssay (NCI)
About 79,000 compounds went through this panel and 15% of them were active in at least one assay; those are over-represented in the sample as a whole. Activity calls are given as the source filed them. Rule as the data show it: active = growth inhibition above about 70%; inactive = the rest.

Key:
[1] = NCI Yeast Anticancer Drug Screen. Data for the rad50 strain (AID 155);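 also: 0% = growth of vehicle-only cultures of the same strain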; conditions: S. cerevisiae rad50 strain growth inhibition, active compounds read high
Outline: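 Growth of the mutant yeast was measured after compound exposure and referenced to vehicle-treated cultures.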

[2] = NCI Yeast Anticancer Drug Screen. Data for the mec2-1 strain (AID 157); conditions: S. cerevisiae mec2-1 strain, active compounds read high
Outline: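 Cells of the genetically defined mec2-1 yeast strain are incubated with test compound. Inhibition of growth is calculated against vehicle-treated controls.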

[3] = NCI Yeast Anticancer Drug Screen. Data for the sgs1 mgt1 strain (AID 161);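 also: 0% = growth of cultures given vehicle only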; conditions: S. cerevisiae sgs1 mgt1 strain, active compounds read high
Outline: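 Test agents were incubated with a DNA-repair-mutant yeast strain. Growth was then read and compared against vehicle-treated controls.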

[4] = NCI Yeast Anticancer Drug Screen. Data for the cln2 rad14 strain (AID 165);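 also: 0% = growth equal to vehicle treated cultures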; conditions: S. cerevisiae cln2 rad14 strain, active compounds read high
Outline: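 The screen exposed genetically defined yeast (cln2 rad14) to test compounds and scored growth inhibition relative to vehicle-treated controls.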

[5] = NCI Yeast Anticancer Drug Screen. Data for the bub3 strain (AID 167); conditions: S. cerevisiae bub3 mutant strain, active compounds read high
Outline: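 Whole-cell yeast assay. The mutant strain was incubated with compounds, and growth inhibition was determined by comparison with vehicle-treated cells.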

[6] = NCI Yeast Anticancer Drug Screen. Data for the mlh1 rad18 strain (AID 175); conditions: S. cerevisiae mlh1 rad18 strain growth inhibition, active compounds read high
Outline: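 Compound-treated yeast growth, normalised to vehicle controls. Strain bears defined DNA repair mutations.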

[7] = at 5.0 µM (retest, dose inferred, filed as 0.5)
[8] = at 50.0 µM (retest, dose inferred, filed as 5.0)

Measured: growth inhibition

O=C(Sc1c(-c2ccccc2)c(=O)n(-c2ccccc2)c(=S)n1-c1ccccc1)c1cccs1
inactive: [1]; [7] 37% | [2]; [7] 39% | [3]; [7] 23% | [4]; [7] 25% | [4]; at 50.0 µM 56% | [5]; [7] 47% | [6]; [7] 66%
active: [1]; [8] 92% | [1]; at 50.0 µM 72.2% | [2]; [8] 95% | [2]; at 50.0 µM 73.1% | [3]; [8] 93% | [3]; at 50.0 µM 77.9% | [4]; [8] 92% | [5]; [8] 95% | [5]; at 50.0 µM 84% | [6]; [8] 95% | [6]; at 50.0 µM 77.6%

CC(=O)Oc1cccc2c1C(=O)C(Br)(Br)CCC2
inactive: [4]; [7] 52%
active: [1]; [7] 91% | [1]; [8] 99% | [1]; at 50.0 µM 92.1% | [2]; [7] 100% | [2]; [8] 99% | [2]; at 50.0 µM 87% | [3]; [7] 92% | [3]; [8] 99% | [3]; at 50.0 µM 88.5% | [4]; [8] 99% | [4]; at 50.0 µM 89.4% | [5]; [7] 99% | [5]; [8] 99% | [5]; at 50.0 µM 90% | [6]; [7] 99% | [6]; [8] 99% | [6]; at 50.0 µM 93.2%

O=C(Nc1cccc2ccccc12)OCC1CCc2ccccc2C1 (configuration not stated)
inactive: [1]; [7] -1% | [1]; [8] 6% | [1]; at 50.0 µM 12.9% | [2]; [7] -6% | [2]; [8] 2% | [2]; at 50.0 µM 22.6% | [3]; [7] -4% | [3]; [8] 17% | [3]; at 50.0 µM 54.2% | [4]; [7] -8% | [4]; [8] -9% | [4]; at 50.0 µM 9.25% | [5]; [7] -2% | [5]; [8] 29% | [6]; [7] -5% | [6]; [8] 27% | [6]; at 50.0 µM 31.1%
active: [5]; at 50.0 µM 72.2%

CN(C)CCNC(=O)c1cccc2ccc(-c3ccc(-c4ccccc4)cc3)nc12
active: [1]; [8] 99% | [1]; at 50.0 µM 99.2% | [2]; [8] 98% | [2]; at 50.0 µM 99.6% | [3]; [8] 99% | [3]; at 50.0 µM 99.2% | [4]; [8] 99% | [4]; at 50.0 µM 98.5% | [5]; [8] 99% | [5]; at 50.0 µM 99.1% | [6]; [8] 99% | [6]; at 50.0 µM 99.4%
inactive: [1]; [7] 4% | [2]; [7] -1% | [3]; [7] -1% | [4]; [7] 1% | [5]; [7] -41% | [6]; [7] 0%

O=C(/C=C/c1ccc([N+](=O)[O-])o1)N1CCN(Cc2ccccc2)CC1
inactive: [1]; [7] 38% | [2]; [7] 33% | [2]; at 50.0 µM 60% | [3]; [7] 55% | [4]; [7] 35% | [4]; [8] 60% | [4]; at 50.0 µM 38.8% | [5]; [7] 43% | [5]; at 50.0 µM 62% | [6]; [7] 52% | [6]; at 50.0 µM 58.6%
active: [1]; [8] 78% | [1]; at 50.0 µM 75.1% | [2]; [8] 75% | [3]; [8] 92% | [3]; at 50.0 µM 74% | [5]; [8] 75% | [6]; [8] 91%

CCCCCCCCCCNC(=O)CBr
active: [1]; [8] 99% | [1]; at 50.0 µM 83.7% | [2]; [8] 100% | [3]; [8] 99% | [4]; [8] 100% | [5]; [8] 99% | [5]; at 50.0 µM 97.8% | [6]; [8] 99% | [6]; at 50.0 µM 94%
inactive: [1]; [7] 2% | [2]; [7] -2% | [2]; at 50.0 µM 64.8% | [3]; [7] -3% | [3]; at 50.0 µM -1.3% | [4]; [7] 5% | [4]; at 50.0 µM 18.9% | [5]; [7] 14% | [6]; [7] 6%

[O-]c1c(-c2cccc3ccccc23)sc(-c2cccc3ccccc23)[n+]1-c1ccccc1
active: [1]; [8] 92% | [1]; at 50.0 µM 70.7% | [2]; [8] 95% | [3]; [8] 92% | [4]; [8] 93% | [5]; [8] 93% | [6]; [8] 92% | [6]; at 50.0 µM 78.7%
inactive: [1]; [7] 5% | [2]; [7] 10% | [2]; at 50.0 µM 55.2% | [3]; [7] 8% | [3]; at 50.0 µM 50.1% | [4]; [7] -2% | [4]; at 50.0 µM 52.6% | [5]; [7] -2% | [5]; at 50.0 µM 46.1% | [6]; [7] 5%

CN(C)CCCNCC(=O)Nc1ccc(S(=O)(=O)c2ccc(NC(=O)CNCCCN(C)C)cc2)cc1
inactive: [1]; [7] 2% | [2]; [7] -2% | [2]; at 50.0 µM 58.7% | [3]; [7] -11% | [4]; [7] 7% | [4]; [8] 66% | [5]; [7] 2% | [5]; at 50.0 µM 30.2% | [6]; [7] 3%
active: [1]; [8] 92% | [1]; at 50.0 µM 95.2% | [2]; [8] 97% | [3]; [8] 95% | [3]; at 50.0 µM 97.2% | [4]; at 50.0 µM 78.1% | [5]; [8] 89% | [6]; [8] 96% | [6]; at 50.0 µM 90.2%

Oc1ccc(CNC2CCCCC2)cc1
inactive: [1]; [7] -4% | [1]; [8] 4% | [2]; [7] -13% | [2]; [8] -20% | [2]; at 50.0 µM 31.2% | [3]; [7] -5% | [3]; [8] 10% | [4]; [7] -2% | [4]; [8] -11% | [4]; at 50.0 µM 50.5% | [5]; [7] -14% | [5]; [8] -20% | [5]; at 50.0 µM 37.4% | [6]; [7] 1% | [6]; [8] -25% | [6]; at 50.0 µM 46.9%
active: [1]; at 50.0 µM 70.8% | [3]; at 50.0 µM 79.8%
